Reference: the supplement of paper PMC11732987, “Enantioselective OTUD7B fragment discovery through chemoproteomics screening and high-throughput optimisation” (Communications Chemistry, 2025)

Columns and labels:
Assay in all cases: log2 ratio of Biotin-Ahx-Ub-VS probe labelling (fragment/DMSO); higher = less target engagement (more negative = stronger competition), active = hit call of the paper (q ≤ 0.05, log2 ratio ≤ -1)
Conditions in all cases: compound concentration: 200 uM; treatment time: 3 h
USP34 = USP34 (UniProt Q70CQ2)
Sequence of USP34 (Q70CQ2 whole entry, the tested form may be a part): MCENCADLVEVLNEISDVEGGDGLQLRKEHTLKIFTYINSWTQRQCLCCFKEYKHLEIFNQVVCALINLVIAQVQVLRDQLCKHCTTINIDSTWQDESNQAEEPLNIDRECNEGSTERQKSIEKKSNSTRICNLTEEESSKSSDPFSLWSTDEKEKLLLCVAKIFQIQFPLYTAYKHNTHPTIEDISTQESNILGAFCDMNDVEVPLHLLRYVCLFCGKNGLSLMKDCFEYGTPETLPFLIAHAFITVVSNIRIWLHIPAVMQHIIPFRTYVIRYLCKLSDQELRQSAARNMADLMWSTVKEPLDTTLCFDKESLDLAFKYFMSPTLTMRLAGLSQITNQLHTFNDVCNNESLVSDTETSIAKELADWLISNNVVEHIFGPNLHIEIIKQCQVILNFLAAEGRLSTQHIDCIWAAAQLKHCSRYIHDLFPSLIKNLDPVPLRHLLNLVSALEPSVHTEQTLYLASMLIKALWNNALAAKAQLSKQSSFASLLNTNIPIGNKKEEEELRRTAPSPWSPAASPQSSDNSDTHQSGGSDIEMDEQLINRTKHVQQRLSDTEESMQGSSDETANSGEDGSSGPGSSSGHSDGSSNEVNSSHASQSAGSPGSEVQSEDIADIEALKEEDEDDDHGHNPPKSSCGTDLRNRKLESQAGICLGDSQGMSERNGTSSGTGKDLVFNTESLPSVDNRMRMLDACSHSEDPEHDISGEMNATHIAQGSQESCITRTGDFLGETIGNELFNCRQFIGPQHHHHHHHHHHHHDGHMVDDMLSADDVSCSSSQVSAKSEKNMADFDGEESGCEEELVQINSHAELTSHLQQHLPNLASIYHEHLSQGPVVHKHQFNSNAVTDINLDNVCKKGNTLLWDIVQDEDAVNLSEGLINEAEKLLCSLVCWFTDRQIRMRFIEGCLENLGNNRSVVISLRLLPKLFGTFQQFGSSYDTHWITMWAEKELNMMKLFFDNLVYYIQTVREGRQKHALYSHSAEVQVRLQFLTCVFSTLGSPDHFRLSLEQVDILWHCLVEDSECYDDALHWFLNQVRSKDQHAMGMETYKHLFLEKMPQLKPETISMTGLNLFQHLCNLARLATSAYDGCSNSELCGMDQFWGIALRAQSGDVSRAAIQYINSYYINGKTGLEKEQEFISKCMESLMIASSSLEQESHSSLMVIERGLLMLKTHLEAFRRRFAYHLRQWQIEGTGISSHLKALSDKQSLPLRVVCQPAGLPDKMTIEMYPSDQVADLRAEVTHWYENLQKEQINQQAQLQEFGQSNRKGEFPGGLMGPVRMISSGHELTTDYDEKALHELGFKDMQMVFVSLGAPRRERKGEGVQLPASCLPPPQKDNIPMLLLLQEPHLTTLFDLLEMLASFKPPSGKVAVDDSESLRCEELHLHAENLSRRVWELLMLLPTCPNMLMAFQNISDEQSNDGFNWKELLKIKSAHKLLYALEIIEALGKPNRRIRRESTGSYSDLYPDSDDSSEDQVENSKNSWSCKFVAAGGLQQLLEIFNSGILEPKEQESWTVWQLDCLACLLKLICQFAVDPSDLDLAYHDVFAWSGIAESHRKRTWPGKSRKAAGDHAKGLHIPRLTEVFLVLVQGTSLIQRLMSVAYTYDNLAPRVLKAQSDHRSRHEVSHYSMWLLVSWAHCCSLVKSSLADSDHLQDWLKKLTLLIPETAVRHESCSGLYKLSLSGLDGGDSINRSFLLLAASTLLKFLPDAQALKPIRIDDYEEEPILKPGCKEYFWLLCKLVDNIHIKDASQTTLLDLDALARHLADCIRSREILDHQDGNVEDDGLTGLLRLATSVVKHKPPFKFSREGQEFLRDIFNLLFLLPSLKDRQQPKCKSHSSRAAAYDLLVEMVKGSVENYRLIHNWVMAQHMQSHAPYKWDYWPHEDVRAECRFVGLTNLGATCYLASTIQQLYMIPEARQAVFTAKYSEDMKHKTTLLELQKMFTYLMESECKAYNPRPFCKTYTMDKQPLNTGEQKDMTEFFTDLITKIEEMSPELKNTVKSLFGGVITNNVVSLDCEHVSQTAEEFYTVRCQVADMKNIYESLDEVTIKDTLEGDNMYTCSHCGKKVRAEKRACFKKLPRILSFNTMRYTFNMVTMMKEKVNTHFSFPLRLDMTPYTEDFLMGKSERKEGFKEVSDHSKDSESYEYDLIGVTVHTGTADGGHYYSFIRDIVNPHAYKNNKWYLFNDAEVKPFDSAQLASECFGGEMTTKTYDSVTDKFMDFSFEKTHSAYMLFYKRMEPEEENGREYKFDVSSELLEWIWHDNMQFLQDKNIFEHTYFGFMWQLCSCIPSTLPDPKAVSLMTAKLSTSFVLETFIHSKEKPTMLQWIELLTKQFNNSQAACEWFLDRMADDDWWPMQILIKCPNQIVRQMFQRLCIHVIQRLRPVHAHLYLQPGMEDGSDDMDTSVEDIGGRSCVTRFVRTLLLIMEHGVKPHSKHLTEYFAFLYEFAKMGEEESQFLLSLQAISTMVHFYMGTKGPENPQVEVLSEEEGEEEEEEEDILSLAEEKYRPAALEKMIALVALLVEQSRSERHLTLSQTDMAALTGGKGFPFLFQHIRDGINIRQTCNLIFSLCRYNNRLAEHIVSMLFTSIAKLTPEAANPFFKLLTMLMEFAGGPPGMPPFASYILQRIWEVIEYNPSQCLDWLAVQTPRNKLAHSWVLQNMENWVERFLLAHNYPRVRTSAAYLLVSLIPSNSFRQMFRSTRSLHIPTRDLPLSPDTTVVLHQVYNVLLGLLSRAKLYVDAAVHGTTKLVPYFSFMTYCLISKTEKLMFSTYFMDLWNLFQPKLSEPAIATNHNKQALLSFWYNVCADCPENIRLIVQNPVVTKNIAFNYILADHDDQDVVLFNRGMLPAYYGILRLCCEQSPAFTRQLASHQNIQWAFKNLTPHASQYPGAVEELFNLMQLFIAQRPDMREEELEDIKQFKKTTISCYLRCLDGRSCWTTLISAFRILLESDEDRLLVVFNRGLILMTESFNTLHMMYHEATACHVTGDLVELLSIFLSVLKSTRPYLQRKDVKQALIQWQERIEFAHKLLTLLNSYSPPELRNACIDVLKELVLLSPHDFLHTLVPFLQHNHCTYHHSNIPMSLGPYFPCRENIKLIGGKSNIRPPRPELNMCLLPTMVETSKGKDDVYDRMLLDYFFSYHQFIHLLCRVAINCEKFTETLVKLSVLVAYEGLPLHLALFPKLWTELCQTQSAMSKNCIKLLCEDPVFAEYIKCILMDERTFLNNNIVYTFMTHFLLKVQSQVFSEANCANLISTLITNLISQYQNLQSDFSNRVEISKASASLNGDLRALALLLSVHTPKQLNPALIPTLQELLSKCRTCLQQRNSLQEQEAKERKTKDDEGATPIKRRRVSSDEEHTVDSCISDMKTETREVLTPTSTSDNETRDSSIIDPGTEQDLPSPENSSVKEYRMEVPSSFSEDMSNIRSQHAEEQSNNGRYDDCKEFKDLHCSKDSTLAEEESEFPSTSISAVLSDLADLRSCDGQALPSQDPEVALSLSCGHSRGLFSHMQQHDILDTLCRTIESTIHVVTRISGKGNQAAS
Summary of the method: (§1)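 In triplicate, 495 µg of HEK293T lysate per sample was incubated with fragment at 200 µM or vehicle for 3 h. Biotin-Ahx-Ub-VS was then added to 0.5 µM final for 1 h, and labelled DUBs were captured with NeutrAvidin, digested with LysC and trypsin, and measured by diaPASEF LC-MS/MS. Data are average log2 fragment/vehicle ratios by unpaired t-test from global-median-normalised Spectronaut label-free quantities, restricted to proteins with ≥2 unique peptides.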

USP36 = target: T1, USP36 (UniProt Q9P275)
T1 sequence (whole entry): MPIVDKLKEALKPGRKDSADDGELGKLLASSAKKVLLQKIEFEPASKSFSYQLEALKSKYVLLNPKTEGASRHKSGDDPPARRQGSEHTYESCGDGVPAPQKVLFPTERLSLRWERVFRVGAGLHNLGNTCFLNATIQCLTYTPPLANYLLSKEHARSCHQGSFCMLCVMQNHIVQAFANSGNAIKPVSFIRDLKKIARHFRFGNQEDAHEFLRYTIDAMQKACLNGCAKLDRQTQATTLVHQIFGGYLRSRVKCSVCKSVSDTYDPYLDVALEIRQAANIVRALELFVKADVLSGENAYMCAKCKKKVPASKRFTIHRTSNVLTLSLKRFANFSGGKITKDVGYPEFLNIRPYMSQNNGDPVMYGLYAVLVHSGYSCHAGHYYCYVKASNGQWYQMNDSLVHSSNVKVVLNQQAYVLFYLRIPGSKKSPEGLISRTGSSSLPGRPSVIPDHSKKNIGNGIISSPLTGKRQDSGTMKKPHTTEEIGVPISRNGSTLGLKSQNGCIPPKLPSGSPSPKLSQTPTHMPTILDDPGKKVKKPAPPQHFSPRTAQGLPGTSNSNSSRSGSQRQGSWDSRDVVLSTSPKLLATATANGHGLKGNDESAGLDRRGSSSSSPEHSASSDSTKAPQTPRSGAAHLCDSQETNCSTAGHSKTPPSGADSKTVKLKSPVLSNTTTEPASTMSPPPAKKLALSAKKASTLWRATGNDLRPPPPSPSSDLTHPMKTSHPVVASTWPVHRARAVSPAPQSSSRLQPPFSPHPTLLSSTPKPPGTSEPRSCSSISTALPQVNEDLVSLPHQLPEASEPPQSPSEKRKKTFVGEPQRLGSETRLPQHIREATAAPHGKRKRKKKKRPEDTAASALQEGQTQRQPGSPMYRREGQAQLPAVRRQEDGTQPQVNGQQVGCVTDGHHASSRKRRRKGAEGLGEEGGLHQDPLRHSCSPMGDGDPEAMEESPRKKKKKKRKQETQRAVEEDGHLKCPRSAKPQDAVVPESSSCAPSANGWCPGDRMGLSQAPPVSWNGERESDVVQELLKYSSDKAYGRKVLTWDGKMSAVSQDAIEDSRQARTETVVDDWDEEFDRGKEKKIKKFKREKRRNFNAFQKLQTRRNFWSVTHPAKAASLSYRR
Summary of the method: as §1

USP38 = target: T2, USP38 (UniProt Q8NB14)
T2 sequence (whole entry): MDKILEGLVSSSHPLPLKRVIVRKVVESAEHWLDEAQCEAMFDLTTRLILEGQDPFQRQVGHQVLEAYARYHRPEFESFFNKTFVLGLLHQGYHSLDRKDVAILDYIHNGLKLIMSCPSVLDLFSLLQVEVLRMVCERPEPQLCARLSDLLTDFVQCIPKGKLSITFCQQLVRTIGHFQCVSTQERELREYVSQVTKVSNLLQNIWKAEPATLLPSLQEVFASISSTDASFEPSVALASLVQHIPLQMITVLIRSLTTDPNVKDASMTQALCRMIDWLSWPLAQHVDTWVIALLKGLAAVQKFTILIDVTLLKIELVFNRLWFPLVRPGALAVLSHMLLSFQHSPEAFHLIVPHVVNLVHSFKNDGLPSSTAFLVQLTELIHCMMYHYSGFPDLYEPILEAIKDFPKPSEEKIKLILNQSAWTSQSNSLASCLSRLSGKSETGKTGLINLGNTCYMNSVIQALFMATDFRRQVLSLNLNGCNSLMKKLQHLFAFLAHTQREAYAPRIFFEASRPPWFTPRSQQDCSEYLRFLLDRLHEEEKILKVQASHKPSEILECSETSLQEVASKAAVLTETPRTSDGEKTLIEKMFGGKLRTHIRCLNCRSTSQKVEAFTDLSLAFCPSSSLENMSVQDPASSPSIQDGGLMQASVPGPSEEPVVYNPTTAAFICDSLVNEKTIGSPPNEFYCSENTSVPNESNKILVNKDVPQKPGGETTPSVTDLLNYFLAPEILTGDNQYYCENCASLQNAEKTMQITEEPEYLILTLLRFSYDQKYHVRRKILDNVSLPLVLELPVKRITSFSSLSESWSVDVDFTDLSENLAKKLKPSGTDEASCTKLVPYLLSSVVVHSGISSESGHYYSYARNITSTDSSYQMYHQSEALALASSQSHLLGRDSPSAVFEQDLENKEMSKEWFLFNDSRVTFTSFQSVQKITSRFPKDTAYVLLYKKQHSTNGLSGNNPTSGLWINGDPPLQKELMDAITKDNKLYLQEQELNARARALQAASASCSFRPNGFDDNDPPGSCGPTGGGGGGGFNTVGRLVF
Summary of the method: as §1

USP39 = target: T3, USP39 (UniProt Q53GS9)
T3 sequence (whole entry): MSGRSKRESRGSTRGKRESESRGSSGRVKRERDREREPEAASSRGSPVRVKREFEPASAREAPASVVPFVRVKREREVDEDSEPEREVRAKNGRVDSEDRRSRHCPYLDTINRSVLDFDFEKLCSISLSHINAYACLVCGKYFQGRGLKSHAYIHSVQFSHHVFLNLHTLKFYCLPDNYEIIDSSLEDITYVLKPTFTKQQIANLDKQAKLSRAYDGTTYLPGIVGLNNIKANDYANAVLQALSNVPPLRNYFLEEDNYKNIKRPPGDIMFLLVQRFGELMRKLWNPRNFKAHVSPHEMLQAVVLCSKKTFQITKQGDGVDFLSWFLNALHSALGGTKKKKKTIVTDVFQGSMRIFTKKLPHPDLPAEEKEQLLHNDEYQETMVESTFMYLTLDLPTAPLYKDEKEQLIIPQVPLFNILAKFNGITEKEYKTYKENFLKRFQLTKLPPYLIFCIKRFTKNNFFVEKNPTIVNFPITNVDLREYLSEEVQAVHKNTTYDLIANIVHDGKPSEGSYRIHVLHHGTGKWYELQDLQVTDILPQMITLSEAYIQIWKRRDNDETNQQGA
Summary of the method: as §1

USP4 = target: T4, USP4 (UniProt Q13107)
T4 sequence (whole entry): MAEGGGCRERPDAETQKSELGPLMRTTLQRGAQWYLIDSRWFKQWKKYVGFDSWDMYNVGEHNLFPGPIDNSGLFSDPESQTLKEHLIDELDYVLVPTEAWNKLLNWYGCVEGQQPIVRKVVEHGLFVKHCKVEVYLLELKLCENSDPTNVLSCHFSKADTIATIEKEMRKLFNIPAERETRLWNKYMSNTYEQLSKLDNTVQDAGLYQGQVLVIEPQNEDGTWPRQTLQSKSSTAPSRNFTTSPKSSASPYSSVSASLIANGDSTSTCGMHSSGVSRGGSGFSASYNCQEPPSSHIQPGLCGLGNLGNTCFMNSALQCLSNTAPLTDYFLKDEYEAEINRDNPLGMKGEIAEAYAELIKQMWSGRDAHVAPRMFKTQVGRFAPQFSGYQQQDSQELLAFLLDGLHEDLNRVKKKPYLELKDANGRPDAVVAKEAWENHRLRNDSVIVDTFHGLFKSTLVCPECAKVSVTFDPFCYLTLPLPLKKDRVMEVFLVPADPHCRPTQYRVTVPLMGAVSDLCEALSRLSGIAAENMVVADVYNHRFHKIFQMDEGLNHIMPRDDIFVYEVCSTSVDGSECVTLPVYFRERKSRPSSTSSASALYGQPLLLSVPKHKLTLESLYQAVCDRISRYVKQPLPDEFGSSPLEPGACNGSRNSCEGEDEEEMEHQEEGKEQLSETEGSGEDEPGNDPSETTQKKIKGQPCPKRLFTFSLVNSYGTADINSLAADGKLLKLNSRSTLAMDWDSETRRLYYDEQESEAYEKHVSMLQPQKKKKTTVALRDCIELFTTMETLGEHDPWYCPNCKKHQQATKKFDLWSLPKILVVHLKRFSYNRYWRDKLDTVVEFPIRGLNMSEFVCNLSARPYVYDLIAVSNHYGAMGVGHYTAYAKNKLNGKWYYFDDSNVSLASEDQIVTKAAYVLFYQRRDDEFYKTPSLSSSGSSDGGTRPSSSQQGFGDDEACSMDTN
Summary of the method: as §1

Measured: log2 ratio of Biotin-Ahx-Ub-VS probe labelling

Cc1ccc2nnc(CNC(=O)CCl)n2c1
inactive: USP34 -0.0797 | USP36 -0.0909 | USP38 -0.0516 | USP39 -0.108 | USP4 0.17
